Inconclusive results are not listed. Activity calls are given as the source filed them. Calls follow the shape of the dose curve; as a rule, active = well fitted curve in the direction sought with a large enough effect; inconclusive = small, poorly fitted or top-dose-only effect, or another doubt; inactive = no such curve, though single readings can be large; an effect the other way counts as inactive or inconclusive.
Legend:
C33A = test: Primary qHTS to identify gynecologic anti-cancer compounds using libraries of approved drugs and bioactive compounds (AID 1345084); conditions: Gynecologic cancer cell panel viability, ATPlite luminescence, 48 h; series mostly up to 57.5 µM; also: nearly all actives have a fitted effect of over 55% in size
In short: (§1)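 Cytotoxicity screen measuring ATP content by luciferase luminescence. Each compound is applied at five concentrations for 48 h at 37 C with 5% CO2.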

CASKI = test: as above; conditions: Gynecologic cancer cell panel viability, ATPlite luminescence, 48 h; series mostly up to 57.5 µM
In short: as §1

Es-2 = test: as above; conditions: Gynecologic cancer cell panel viability, ATPlite luminescence, 48 h; series mostly up to 57.5 µM
In short: as §1

HeLa = test: as above; conditions: Gynecologic cancer cell panel viability, ATPlite luminescence, 48 h; series mostly up to 57.5 µM
In short: as §1

PA-1 = test: as above; conditions: Gynecologic cancer cell panel viability, ATPlite luminescence, 48 h; series mostly up to 57.5 µM
In short: as §1

Tov112D = test: as above; conditions: Gynecologic cancer cell panel viability, ATPlite luminescence, 48 h; series mostly up to 57.5 µM
In short: as §1

Hek293T = test: as above; conditions: Gynecologic cancer cell panel viability, ATPlite luminescence, 48 h, control line for the selectivity index; series mostly up to 57.5 µM
In short: as §1

JEG-3 = test: as above; conditions: Gynecologic cancer cell panel viability, ATPlite luminescence, 48 h; series mostly up to 57.5 µM
In short: as §1

OV90 = test: as above; conditions: Gynecologic cancer cell panel viability, ATPlite luminescence, 48 h; series mostly up to 57.5 µM
In short: as §1

Tov-21-G = test: as above; conditions: Gynecologic cancer cell panel viability, ATPlite luminescence, 48 h; series mostly up to 57.5 µM
In short: as §1

SKOV3 = test: as above; conditions: Gynecologic cancer cell panel viability, ATPlite luminescence, 48 h; series mostly up to 57.5 µM
In short: as §1

[1] = qHTS assay to identify inhibitors of the type 1 interferon - major histocompatibility complex class I in skeletal muscle: Counter screen cell viability and HiBit confirmation (AID 1347412); conditions: iHSKM muscle cells + IFN-b, HiBiT or CellTiter-Glo, 24 h; also: nearly all actives have a fitted effect of over 60% in size
In short: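 After 24 h with human IFN-beta (4 ng/ml) and compound titrations (top 46 uM final, 1:3, 12 points), HLA-B HiBit myoblasts were lysed for either Nano-Glo HiBiT luminescence or CellTiter Glo viability on paired plates.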

Measured: Potency
Potency is read from the fitted curve at half-maximal effect.

FC(F)(F)c1ccc(Nc2nc(-c3c(C(F)(F)F)nc4ccccn34)cs2)cc1
inactive: CASKI
active: C33A 20 µM | Es-2 2 µM | HeLa 0.891 µM | PA-1 1.26 µM | Tov112D 0.708 µM

CC1CCC2C(C)(C)[C@@H](O)CC[C@]2(C)C12Cc1c(O)cc3c(c1O2)CN(C(CCC(=O)O)C(=O)O)C3=O (some centres not stated)
inactive: C33A | CASKI | Es-2 | HeLa | Hek293T | JEG-3 | OV90 | PA-1 | Tov-21-G | Tov112D

C[C@@H]1O[C@@H](O[C@H]2[C@@H]3C=CO[C@@H](O[C@@H]4O[C@H](CO)[C@@H](O)[C@H](O)[C@H]4O)[C@@H]3[C@@]3(CO)O[C@@H]23)[C@H](OC(=O)/C=C/c2ccccc2)[C@H](O)[C@H]1O
inactive: C33A | CASKI | Es-2 | HeLa | Hek293T | JEG-3 | OV90 | PA-1 | Tov-21-G | Tov112D

O=C1C=CC(O)(/C=C/C(=O)OC[C@H]2O[C@@H](Oc3ccc(O)cc3)[C@H](O)[C@@H](O)[C@@H]2O)C=C1
inactive: C33A | CASKI | Es-2 | HeLa | Hek293T | JEG-3 | OV90 | PA-1 | SKOV3 | Tov-21-G | Tov112D

CC[C@H](CO)Nc1nc(NCc2ccc(-c3ccccn3)cc2)c2ncn(C(C)C)c2n1
active: C33A 1.26 µM | CASKI 2.51 µM | Es-2 0.794 µM | HeLa 3.16 µM | PA-1 1 µM | Tov112D 1.78 µM

C=C1C(=O)OC2/C=C(\CO)CC/C=C(\C=O)CC(OC(=O)CC(C)C)C12 (configuration not stated)
inactive: C33A | CASKI | HeLa | Hek293T | JEG-3 | OV90 | Tov112D

CN(c1ccccc1CNc1nc(Nc2ccc3c(c2)CC(=O)N3)ncc1C(F)(F)F)S(C)(=O)=O
inactive: Tov-21-G
active: C33A 6.31 µM | Es-2 20 µM | HeLa 15.8 µM | OV90 8.91 µM | PA-1 15.8 µM | Tov112D 25.1 µM

C=C(C)C(=O)OC1C(OC(C)=O)/C(C=O)=C\CC/C(CO)=C/C2OC(=O)C(=C)C21 (configuration not stated)
inactive: C33A | CASKI | HeLa | JEG-3 | OV90 | PA-1 | SKOV3 | Tov112D

COc1cc(Br)c(Nc2nc(-c3c(C)nc4ncccn34)cs2)c(Br)c1
active: Es-2 8.91 µM | PA-1 4.47 µM | SKOV3 8.91 µM | Tov-21-G 10 µM
inactive: C33A | CASKI

COc1ccc(/C=C/C(=O)O[C@@H]2[C@@H](O)[C@H](C)O[C@@H](O[C@H]3[C@@H]4C=CO[C@@H](O[C@H]5O[C@@H](CO)[C@H](O)[C@@H](O)[C@@H]5O)[C@@H]4[C@@]4(CO)O[C@@H]34)[C@@H]2OC(C)=O)cc1
inactive: C33A | Es-2 | HeLa | Hek293T | JEG-3 | OV90 | PA-1 | SKOV3 | Tov-21-G | Tov112D

C=CC(=O)N1CCN(C(=O)CNc2cc(I)c(Cl)cc2O)CC1
inactive: C33A | Es-2 | HeLa | Hek293T | JEG-3 | OV90 | PA-1 | SKOV3 | Tov-21-G | Tov112D

CN1CCN(c2ccc(C(=O)Nc3n[nH]c4ccc(Cc5cc(F)cc(F)c5)cc34)c(NC3CCOCC3)c2)CC1
active: [1]; HiBiT 17.6 µM | [1]; Viability 27.9 µM
inactive: C33A | Es-2 | Hek293T | JEG-3 | Tov-21-G | Tov112D

Cc1cnc(NC(=O)Nc2cc(Br)c(C)cc2OCC2CNCCO2)cn1 (configuration not stated)
inactive: C33A | CASKI | JEG-3 | PA-1 | Tov112D
active: Hek293T 8.91 µM | SKOV3 10 µM

N#Cc1c(Oc2ccc(F)c(NC(=O)Cc3cccc(C(F)(F)F)c3)c2)ccc2nc(NC(=O)C3CC3)sc12
inactive: C33A
active: Es-2 5.62 µM | HeLa 10 µM | OV90 1.58 µM | PA-1 8.91 µM | Tov-21-G 7.94 µM

CC1CCC2C(C(=O)O)=COC(O[C@@H]3O[C@H](CO)[C@@H](O)[C@H](O)[C@H]3O)C12 (some centres not stated)
inactive: C33A | CASKI | Es-2 | Hek293T | OV90 | PA-1 | Tov-21-G | Tov112D

CO[C@H]1C[C@@H]2CC[C@@H](C)[C@@](O)(O2)C(=O)C(=O)N2CCCC[C@H]2C(=O)O[C@H]([C@H](C)C[C@@H]2CC[C@@H](OP(C)(C)=O)[C@H](OC)C2)CC(=O)[C@H](C)/C=C(\C)[C@@H](O)[C@@H](OC)C(=O)[C@H](C)C[C@H](C)/C=C/C=C/C=C/1C
inactive: C33A | Es-2 | HeLa | JEG-3 | PA-1 | SKOV3 | Tov-21-G | Tov112D

c1ccc(-c2csc(N3CCOCC3)n2)cc1
inactive: C33A | CASKI | Es-2 | JEG-3 | OV90 | PA-1 | SKOV3 | Tov-21-G | Tov112D

Reference: PubChem BioAssay (NCATS)
